Reference: PubChem BioAssay (EPA / NIEHS)
Several values for one entry are separate records, joined by “and”; a condition that tells them apart may be missing. Identical values can stand only once. Records with an inconclusive call do not appear. A structure can be active in one record and inactive in another. Activity calls are given as the source filed them. The calls were made as follows, unless noted: active = hit-call score of the fitted dose curve at least 0.9, where 1 is the maximum; inconclusive = response in the unintended direction; inactive = score below 0.9.

Assays:
[1] = read-out: Thyroid Hormone Responsive (THRSP), THRSP (gene 7069); assay: LTEA_HepaRG_THRSP: Life Technologies and Expression Analysis (LTEA) Assay for Thyroid Hormone Responsive (THRSP) using HepaRG (AID 2283536; active = hit-call score of the fitted dose curve at least 0.9, where 1 is the maximum; inactive = score below 0.9); details: mRNA level, 48 h; actives raise or lower the signal
Outline: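 qRT-PCR read-out (Fluidigm TaqMan), housekeeping-normalized (ACTB/GAPDH/POLR2A). HepaRG, 48 h chemical exposure, 8-pt half-log series from 100 uM in 0.5% DMSO, duplicates. Bidirectional curve fit vs 0.5% DMSO baseline.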

[2] = read-out: Cellular tumor antigen p53 (Homo sapiens) (UniProt P04637); assay: LTEA_HepaRG_TP53: Life Technologies and Expression Analysis (LTEA) Assay for Tumor Protein P53 (TP53) using HepaRG (AID 2283537; active = hit-call score of the fitted dose curve at least 0.9, where 1 is the maximum; inactive = score below 0.9); details: mRNA level, 48 h; actives raise or lower the signal
Outline: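 Gain or loss of TP53 mRNA signal is scored relative to 0.5% DMSO after 48 h chemical treatment of HepaRG liver cells, tested in duplicate at eight half-log concentrations up to 100 uM.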

[3] = read-out: UDP glucuronosyltransferase (UGT1A1), UGT1A1 (gene 54658); assay: LTEA_HepaRG_UGT1A1: Life Technologies and Expression Analysis (LTEA) Assay for UDP glucuronosyltransferase (UGT1A1) using HepaRG (AID 2283538; active = hit-call score of the fitted dose curve at least 0.9, where 1 is the maximum; inactive = score below 0.9); details: mRNA level, 48 h; actives raise or lower the signal
Outline: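 mRNA induction or loss of UGT1A1, by TaqMan qRT-PCR, in duplicate HepaRG wells after 48 h exposure to half-log dilutions topping at 100 uM; DMSO (0.5%) served as baseline.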

[4] = read-out: UDP glucuronosyltransferase (UGT1A6), UGT1A6 (gene 54578); assay: LTEA_HepaRG_UGT1A6: Life Technologies and Expression Analysis (LTEA) Assay for UDP glucuronosyltransferase (UGT1A6) using HepaRG (AID 2283539; active = hit-call score of the fitted dose curve at least 0.9, where 1 is the maximum; inactive = score below 0.9); details: mRNA level, 48 h; actives raise or lower the signal
Outline: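 Measures mRNA change in HepaRG hepatic cells exposed 48 h to chemicals (eight-point, maximum 100 uM, 0.5% DMSO vehicle) in serum-free induction medium. Expression normalized to endogenous controls; DMSO served as negative control and baseline.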

[5] = read-out: X-box binding protein 1 (XBP1), XBP1 (gene 7494); assay: LTEA_HepaRG_XBP1: Life Technologies and Expression Analysis (LTEA) Assay for X-box binding protein 1 (XBP1) using HepaRG (AID 2283540; active = hit-call score of the fitted dose curve at least 0.9, where 1 is the maximum; inactive = score below 0.9); details: mRNA level, 48 h; actives raise or lower the signal
Outline: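 Eight concentrations (half-log, highest 100 uM, 0.5% DMSO) tested in duplicate on HepaRG cells over 48 h in serum-free induction medium; qRT-PCR of XBP1 normalised to ACTB, GAPDH, POLR2A.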

[6] = LTEA_HepaRG_LDH_cytotoxicity: Cytotoxicity Assessment in the Life Technologies and Expression Analysis (LTEA) Assay (AID 2283563);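 as to AC50: LDH activity released into spent culture medium as a marker of cell death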
Outline: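 Spent-medium LDH after 48 h chemical exposure of HepaRG cells in serum-free induction medium; eight concentrations, half-log dilutions from 100 uM, duplicate wells, fitted upward relative to 0.5% DMSO.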

[7] = TOX21_p53_BLA_p2_viability: Viability Assessment in the Tox21 HCT-116 p53 Agonism Beta-lactamase Assay, Phase 2 (AID 2283591);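 also: compound exposure lasted 16 h at 37 °C; actives lower the ATP signal meaning cytotoxicity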
Outline: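 HCT116 p53-bla cells, 4000/well, dosed after 5 h plating (217-fold dilution of DMSO stocks) and incubated 16 h at 37C. Viability taken as cellular ATP by CellTiter-Glo luminescence after 30 min RT; signal loss marks cytotoxicity.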

[8] = biological target: Cellular tumor antigen p53 (Homo sapiens) (UniProt P04637); assay: TOX21_p53_BLA_p2_ratio: Tox21 HCT-116 p53 Agonism Beta-lactamase Assay, Ratio, Phase 2 (AID 2283592)
Outline: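 DMSO-normalized, positive-direction endpoint derived from the 460 nm/530 nm FRET ratio in HCT116 p53 beta-lactamase reporter cells exposed 16 h at 37C and loaded with CCF4-AM for 2 h.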

[9] = TOX21_p53_BLA_p3_viability: Viability Assessment in the Tox21 HCT-116 p53 Agonism Beta-lactamase Assay, Phase 3 (AID 2283593);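 also: cells exposed to compound for 16 h before reading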
Outline: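 HCT116 cells, 4000/well, dosed 5 h after plating by pin transfer (217-fold dilution from DMSO stock) and incubated 16 h at 37C, 5% CO2. Viability read as ATP luminescence with CellTiter-Glo after 30 min at room temperature.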

[10] = ATG_XTT_Cytotoxicity: Cytotoxicity Assessment in the Attagene TRANS-FACTORIAL HepG2 Assay (AID 2283584)
Outline: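 24 h chemical exposure of reporter-transfected HepG2; XTT signal loss vs DMSO indicates cytotoxicity.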

Measured: AC50

Cellular tumor antigen p53 (Homo sapiens), sequence (P04637 whole entry, looked up): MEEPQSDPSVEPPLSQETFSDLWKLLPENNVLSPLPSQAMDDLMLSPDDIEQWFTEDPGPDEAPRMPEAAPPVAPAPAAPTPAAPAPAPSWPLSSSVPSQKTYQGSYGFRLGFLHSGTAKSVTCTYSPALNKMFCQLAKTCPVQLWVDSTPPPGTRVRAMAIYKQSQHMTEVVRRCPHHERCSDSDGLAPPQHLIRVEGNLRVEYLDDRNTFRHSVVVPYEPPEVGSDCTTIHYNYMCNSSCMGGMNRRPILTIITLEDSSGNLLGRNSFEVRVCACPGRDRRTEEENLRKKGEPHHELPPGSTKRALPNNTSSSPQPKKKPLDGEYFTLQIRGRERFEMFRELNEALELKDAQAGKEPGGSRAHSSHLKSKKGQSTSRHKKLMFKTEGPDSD

Cc1occc1C(=O)Nc1ccc(C(=O)N2CCC(F)(F)/C(=C\C(=O)N3CCC(N4CCCCC4)CC3)c3ccccc32)cc1
active: [3] 54.3 µM | [6] 49.6 µM
not listed: [10]
inactive: all other assays above

O=C1CCC(C2CCCCC2)CC1
not listed: [10]
inactive: all other assays above

O=c1ccc2ccccc2o1
active: [3] 65.4 µM
not listed: [9] | [10]
inactive: all other assays above

Cc1cc2c(cc1C(F)(F)F)N(C(=O)Nc1ccc(Oc3cccnc3C)nc1)CC2
active: [2] 75 µM | [3] 81.4 µM | [4] 76.1 µM | [6] 70.5 µM
not listed: [10]
inactive: all other assays above

CN(C)C(=O)C1(N2CCCCC2)CCN(CC[C@@]2(c3ccc(Cl)c(Cl)c3)CN(C(=O)c3ccccc3)CCO2)CC1
inactive: [5]
active: [1] 24.2 µM | [2] 47.2 µM | [3] 27.6 µM | [4] 25.7 µM | [6] 20 µM | [7] 37.8 µM | [8] 70.9 µM | [9] 70.5 µM

CC[C@H](NC(=O)c1cc(F)ccc1NS(=O)(=O)c1cccc2cccnc12)c1ccccc1
active: [3] 11.1 µM | [4] 47.8 µM
not listed: [10]
inactive: all other assays above

CC(C)(O)c1ccc(CNC(=O)c2cccnc2Oc2ccc3nonc3c2)cc1
active: [1] 60.8 µM | [3] 9.41 µM
not listed: [9] | [10]
inactive: all other assays above

Oc1ccc2ccccc2c1
not listed: [9]
inactive: all other assays above

O=C(OCCCCCCOC(=O)c1ccccc1)c1ccccc1
not listed: [7] | [8] | [9]
inactive: all other assays above

c1ccc2ccccc2c1
active: [3] 17.4 µM
inactive: all other assays above

Clc1ccccc1C(c1ccccc1)(c1ccccc1)n1ccnc1
inactive: [5] | [7] | [9]
active: [1] 29.9 µM | [2] 28 µM | [3] 28 µM | [4] 15.8 µM | [6] 70.7 µM | [7] 58.2 µM | [8] 64.8 µM and 19 µM | [9] 81.9 µM

COc1cc(C(=O)NC2CCN(C)CC2)ccc1Nc1ncc2c(n1)N(C1CCCC1)CC(F)(F)C(=O)N2C
active: [1] 0.923 µM | [2] 8 µM | [3] 21 µM | [4] 8.85 µM | [5] 10.8 µM | [6] 16.5 µM | [7] 47.4 µM | [8] 0.00393 µM | [9] 55.2 µM
inactive: [10]

Oc1ccccc1
not listed: [10]
inactive: all other assays above

OCCO
active: [2] 9.97 µM
not listed: [10]
inactive: all other assays above

CCCCOC(=O)CC(CC(=O)OCCCC)(OC(C)=O)C(=O)OCCCC
not listed: [9]
inactive: all other assays above

CC(C)(c1cc(Br)c(O)c(Br)c1)c1cc(Br)c(O)c(Br)c1
inactive: [1] | [4] | [5]
active: [2] 89.2 µM | [3] 78.2 µM | [6] 58.3 µM | [7] 35.7 µM and 46 µM | [8] 54.6 µM and 64.2 µM and 60.5 µM | [9] 55.7 µM and 52.9 µM and 46 µM

c1ccc2n[nH]nc2c1
not listed: [10]
inactive: all other assays above
